Bioassay records: PubChem, several laboratories
CYP2C9 activ – increases human cytochrome P450 2C9 activity | P11712 | recombinant CYP2C9, luciferin-H conversion, luminescence; hits give high values; factor 1 = untreated enzyme, 0 = blocked | activation factor at 5 µM | actives 1.4% (n = 96,000) | AID 1024;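 active = activation factor of 2 or more for CYP2C9 at a 5 µM dose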
CYP2C9 inhib – blocks human cytochrome P450 2C9. actives 20% (n = 96,000). inhibition, % at 5 µM. AID 777. CYP2C9 Supersomes, luciferin-H conversion, luminescence;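 active = blocking of liver enzyme CYP2C9 beyond about 50% at 5 µM, limit read from the data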
CYP2C19 act – increases human CYP2C19 enzyme activity; P33261; AID 1025; activation factor at 5 µM; recombinant CYP2C19, luciferin-H EGE luminescence; hits give high values; 0 = fully inhibited enzyme, 1 = untreated enzyme; 96,000 tested, under 10 active;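 active = activation factor of at least 2 at 5 µM in the primary screen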
Target sequence (P33261 whole entry, looked up): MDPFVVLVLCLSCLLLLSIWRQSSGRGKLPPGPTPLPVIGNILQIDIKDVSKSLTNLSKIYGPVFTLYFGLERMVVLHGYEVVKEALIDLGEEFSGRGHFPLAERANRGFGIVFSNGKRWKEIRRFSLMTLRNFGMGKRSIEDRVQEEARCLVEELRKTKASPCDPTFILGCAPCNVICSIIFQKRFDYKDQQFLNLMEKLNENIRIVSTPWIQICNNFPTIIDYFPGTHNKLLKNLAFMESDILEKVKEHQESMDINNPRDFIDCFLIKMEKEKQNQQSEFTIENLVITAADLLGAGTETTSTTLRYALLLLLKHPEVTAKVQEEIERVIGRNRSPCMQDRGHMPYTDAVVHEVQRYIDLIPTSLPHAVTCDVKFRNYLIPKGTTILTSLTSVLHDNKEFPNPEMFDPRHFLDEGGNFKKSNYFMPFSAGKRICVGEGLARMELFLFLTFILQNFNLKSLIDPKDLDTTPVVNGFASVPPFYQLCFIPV
Cav32 inh – human Cav3.2 channel inhibition, primary screen; O95180; Cav3.2-expressing cells, Fluo-4 calcium fluorescence FDSS; hits give low values; B-score at 10 µM; actives 4% (n = 100,000); AID 449739;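 active = single-dose well whose peak fluorescence ratio is a statistical outlier from its plate by either plate-standardised score or position-corrected B-score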
CYP2C19 inh – inhibitors of human CYP2C19 | AID 778 | P33261 | actives 21% (n = 96,000) | CYP2C19 Supersomes, luciferin-H EGE luminescence, 30 min | inhibition, % at 5 µM;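 active = CYP2C19 inhibition above a set limit at 5 µM in the primary screen, cut at about 50% in these data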
Large screens that a line does not name were inactive. Most compounds without a hit are left out; they make up all but 27% or so of the library.

COc1ccc(N2CCN(C(=O)c3cc4c(-c5ccc(Cl)cc5)nn(C)c4s3)CC2)cc1	CYP2C9 inhib 64
COc1ccc(NC(=O)/C=C/c2cc(Br)ccc2OC)cc1	none
Nc1ccc(N2CCN(C(=O)c3ccco3)CC2)cc1	none
O=C1CC(Nc2ccc(N3CCOCC3)cc2)C(=O)N1CCc1ccccc1 (stereo unspecified)	none
Nc1cc(CN2C(=O)c3ccccc3C2=O)cc(Cl)c1O	CYP2C9 activ 3.5
Cc1ccc(-c2nnn(CC(=O)Nc3cccc4c3CCCC4)n2)o1	CYP2C19 inh 52
Cc1ccc(-c2nnc(SCC(=O)OC(C)C)n2N)cc1	none
O=C(C/C=N/OCc1ccc(F)cc1Cl)c1cnc(-c2ccccc2)s1	CYP2C19 inh 53.4
CCOC(=O)N1CCN(CC(=O)Nc2c(C(=O)OC)[nH]c3ccccc23)CC1	none
CCOC(=O)N1CCN(C(=O)C2CCN(Cc3nc(-c4ccccc4C)oc3C)CC2)CC1	none (no result: Cav32 inh)
Cc1ccc(C)c(C(=O)NC2CC(C)(C)NC(C)(C)C2)c1	CYP2C19 inh 54
Cc1cc(C(=O)N/N=C/c2cccc([N+](=O)[O-])c2)c(C)o1	none
CCOC(=O)c1sc(NC(=O)CSc2n[nH]c(-c3ccccc3)n2)c(C#N)c1C	CYP2C9 inhib 72 (no result: Cav32 inh)
NC(=O)[C@@H]1CC2(CC(c3cccc(NC(=O)[C@H]4CCC(=O)N4)c3)=NO2)CN1C(=O)COc1ccc(Cl)cc1 (stereo partly specified)	none (no result: CYP2C9 activ, CYP2C9 inhib, CYP2C19 act, CYP2C19 inh)
NC(=O)NC1NC(=O)NC1=O (stereo unspecified)	none (no result: CYP2C9 activ, CYP2C9 inhib, CYP2C19 act, CYP2C19 inh)
COCCSc1nc2c(c(=O)[nH]c(=O)n2C)n1Cc1cccc(C)c1	none (no result: CYP2C9 activ, CYP2C9 inhib, CYP2C19 act, CYP2C19 inh)
COc1ccc(CCNC(=O)COC(=O)c2ccc(Br)o2)cc1	CYP2C9 inhib 78, Cav32 inh -3.8
CCc1ccc(S(=O)(=O)NC(CC(=O)O)c2ccccc2)cc1 (stereo unspecified)	none
O=C(NCc1ccccn1)[C@H]1C[C@@H]1[C@H](NP(=O)(c1ccccc1)c1ccccc1)c1ccccc1	none (no result: CYP2C9 activ, CYP2C9 inhib, CYP2C19 act, CYP2C19 inh)
C=CCN1C(=O)CN=C1Nc1ccc(OC)cc1OC	none
COCC(C)NCc1ccc(C)cc1C (stereo unspecified)	none
COc1ccccc1NC(=O)c1ccccc1-c1nc(-c2ccccc2OC)no1	CYP2C9 inhib 78, CYP2C19 inh 64
CCCN1C(=O)SC(CC(=O)Nc2ccccc2)C1=O (stereo unspecified)	CYP2C9 inhib 50, CYP2C19 inh 89
COc1ccc(CNC(=O)CCNS(=O)(=O)c2ccc(C)cc2)cc1	none
CCC(C)N(CCNC(=O)CC1Oc2ccc(C)cc2NC1=O)C1CCCCC1 (stereo unspecified)	none
Cc1[nH]c2ccccc2c1Cc1nnc(SCC(=O)NCc2ccco2)o1	CYP2C9 activ 2.6
CCOc1cc(NC(=O)c2ccco2)c(OCC)cc1NC(=O)CCc1ccccc1OC	none
CCOc1ccccc1NC(=O)C1CC(=O)n2ncnc2N1 (stereo unspecified)	none
Cc1cc(=O)n2nc(N3CCC(C(=O)NC4CCCc5ccccc54)CC3)sc2n1 (stereo unspecified)	none
CN(CC(=O)NCCN1CCN(Cc2ccccc2)CC1)S(=O)(=O)c1cccc2nsnc12	none
COc1ccc(C(=O)Nn2cnc3scc(-c4cccs4)c3c2=O)c(O)c1	Cav32 inh -9 (no result: CYP2C9 activ, CYP2C9 inhib, CYP2C19 act, CYP2C19 inh)
CCCN(c1ccc(C(C)C)cc1)S(=O)(=O)c1c(C)noc1C	CYP2C9 inhib 82
Cn1cc(CC(=O)N2CCN(c3ccccc3F)CC2)c2ccccc21	CYP2C19 inh 99.6
Cn1cnnc1SCC(=O)c1c[nH]c2ccccc12	none
CCOC(=O)c1sc(NC(=S)NC(=O)c2ccccc2Cl)c(C(=O)OCC)c1C	none
CC(NC(=O)CCc1ccc(S(=O)(=O)NC2CCCCC2)cc1)c1ccccc1 (stereo unspecified)	CYP2C9 inhib 79.3, CYP2C19 inh 96.0
N#Cc1c(-c2ccccc2)ccn(Cc2cccc(Cl)c2)c1=O	CYP2C9 inhib 51, CYP2C19 inh 77
COc1cccc(C(=O)NCC2CCN(c3ccc(S(=O)(=O)N4CCOCC4)cc3)CC2)c1	CYP2C9 inhib 55, CYP2C19 inh 56
Cc1cccc(C)c1OCC(=O)N1CC2(C)CC1CC(C)(C)C2 (stereo unspecified)	CYP2C19 inh 61
COc1cccc(-c2nnn(CCc3nn[nH]n3)n2)c1	none (no result: CYP2C9 activ, CYP2C9 inhib, CYP2C19 act, CYP2C19 inh)
O=C(NCCCn1ccnc1)c1ccncc1	CYP2C9 inhib 57
C=CCn1c(=O)c2c(nc(Br)n2Cc2ccccc2Cl)n(C)c1=O	CYP2C19 inh 71
Cc1ccc(C(=O)/C=C/Nc2ccccc2C(N)=O)cc1	none
O=C(Nc1nc2ccccc2n1CCOc1ccccc1)c1ccco1	CYP2C19 inh 58 (no result: Cav32 inh)
CSCSC1=C(C#N)C(c2ccc(Cl)cc2)C(C(C)=O)=C(C)N1 (stereo unspecified)	CYP2C9 inhib 100, Cav32 inh -5.5, CYP2C19 inh 98
O=C(Nc1cccc(F)c1)c1ccc(S(=O)(=O)NCC2CCCO2)cc1 (stereo unspecified)	CYP2C9 inhib 56, Cav32 inh -5.3
c1ccc(-c2nnc(-c3c[nH]c4ccccc34)nc2-c2ccccc2)cc1	CYP2C9 inhib 99
O=C(CCN1C(=O)c2ccccc2C1=O)Nc1sc2c(c1C(=O)NCc1ccco1)CCCC2	CYP2C9 inhib 92, CYP2C19 inh 76
O=C1C(Cl)=C(NCCCN2CCOCC2)C(=O)N1CCc1ccccc1	CYP2C9 inhib 78 (no result: Cav32 inh)
Cc1ccccc1Cn1nc(C)c(NC(=O)c2sc3ccccc3c2Cl)c1C	Cav32 inh -6.84
Cc1cc(-c2cc(C(=O)NCc3ccccc3)on2)nc(NCC2CC2)n1	none (no result: CYP2C9 activ, CYP2C9 inhib, CYP2C19 act, CYP2C19 inh)
COC(=O)c1nn(-c2ccccc2)c(Cl)c1/C=N/OCc1ccc(C)cc1	none
O=C(C1CC1)N1CCN=C1SCc1ccccc1Cl	CYP2C19 inh 98
Cc1ccc(CNC(=O)[C@H](C)[C@H]2C[C@]2(C)[C@H](NC(=O)OCc2ccccc2)c2ccccc2)o1	none (no result: CYP2C9 activ, CYP2C9 inhib, CYP2C19 act, CYP2C19 inh)
O=c1[nH]c(SCc2nc3c(cnn3-c3ccccc3)c(=O)[nH]2)nc2ccccc12	none
COCCCNC(=O)c1ccc(Cn2c(=O)c3ccccc3n(Cc3cc(C)ccc3C)c2=O)cc1	CYP2C9 inhib 82, CYP2C19 inh 75
COC(=O)c1ccccc1NC(=O)c1sc(=S)n(C)c1N	none
COc1ccccc1-c1nnc(SCC(=O)N2CCOCC2)o1	none (no result: CYP2C9 activ, CYP2C9 inhib, CYP2C19 act, CYP2C19 inh)
